In all, about 360,000 compounds went through this assay and about 8,200 (2.3%) were called active. The sample holds actives, similar compounds and a random draw of the others, so the mix is not that of the screen. Rule as the data show it: active = inhibition above about 27%; inactive = the rest.
molecular target: Fructose-bisphosphate aldolase (Mycobacterium tuberculosis (strain ATCC 25618 / H37Rv)) (UniProt P9WQA3); assay: M. tuberculosis aldolase activity blockers – biochemical, fluorescence, strain H37Rv, primary screen (AID 588726);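 also: 0% = vehicle and 100% = reference inhibitor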; conditions: purified M. tuberculosis FBA, fluorescence read-out, at 1 µM, active compounds read high
Sequence (P9WQA3 whole entry, looked up): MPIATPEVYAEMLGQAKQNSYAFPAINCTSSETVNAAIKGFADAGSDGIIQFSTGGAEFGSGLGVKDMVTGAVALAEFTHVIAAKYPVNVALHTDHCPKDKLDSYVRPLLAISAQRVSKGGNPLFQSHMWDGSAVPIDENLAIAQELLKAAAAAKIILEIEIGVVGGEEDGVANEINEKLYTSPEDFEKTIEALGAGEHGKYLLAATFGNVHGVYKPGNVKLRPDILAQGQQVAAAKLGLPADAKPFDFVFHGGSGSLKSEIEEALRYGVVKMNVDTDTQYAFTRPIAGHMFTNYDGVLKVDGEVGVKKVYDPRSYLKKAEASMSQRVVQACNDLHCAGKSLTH

SMILES	inhibition
C[C@H](CO)N1C[C@H](C)[C@@H](CN(C)S(=O)(=O)c2ccc(F)cc2)OCc2cnnn2CCCC1=O	-1.18% (inactive)
COC(=O)C(NS(=O)(=O)c1ccc(F)cc1)c1ccccc1 (centres undefined)	1.52% (inactive)
O=C(CSc1nnc(-c2ccncc2)n1C1CCCCC1)Nc1ccccc1	-1.22% (inactive)
CNc1nc(-c2ccccc2)cc(-c2ccccc2)n1	29.2% (active)
Cc1cc(C)c2c(c1)NP(=S)(c1ccccc1)N2 (centres undefined)	34.4% (active)
COCCNC(=O)c1ccccc1-c1nc(-c2ccccc2Cl)no1	0.39% (inactive)
COc1cccc2sc3cc(NCC[C@@H]4CCCN4C)ccc3c(=O)c12	40.4% (active)
CCCCc1cc(=O)oc2c(C)c(OCC(=O)N3CCC(C(N)=O)CC3)ccc12	13.9% (inactive)
CN1C[C@@H](CO)O[C@@H](n2cnc3c(N4CCN(CCO)CC4)ncnc32)C1	-1.44% (inactive)
COc1ccc(CCNC(=O)C2CC3Cn4c(nc5cc(C)c(C)cc54)C3N2C)cc1 (centres undefined)	1.06% (inactive)
COc1ccc(CNC(=O)c2cc(C(=O)C3CC3)c[nH]2)cc1	5.17% (inactive)
CCOC(=O)c1c(-c2ccccc2)oc2cc(Br)c(O)c(C=O)c12	-2.33% (inactive)
CCOC(=O)c1c(-c2ccccc2)oc2ccc(OCC(=O)NN)cc12	58.4% (active)
COc1ccc(S(=O)(=O)N2CCOC2CNC(=O)C(=O)NCc2ccc(F)cc2)cc1 (centres undefined)	-0.16% (inactive)
Cc1c(Br)c([N+](=O)[O-])nn1C(C)C(=O)Nc1nccs1 (centres undefined)	0.22% (inactive)
CC1(C)Cc2c(sc3nc(SCC(=O)NCc4ccccc4)n(-c4ccccc4)c(=O)c23)CS1	1.67% (inactive)
CCOC(=O)c1sc2nc(C)nc(Nc3ccc(OC)c(OC)c3)c2c1C	0.66% (inactive)
COc1ccc(-c2nn(-c3ccccc3)cc2CN2CCCO2)c(F)c1	-2.2% (inactive)
Fc1ccc(COc2ccc(-c3nnco3)cc2)cc1	-0.19% (inactive)
NS(=O)(=O)c1ccc2nc(NC(=O)C3=COCCO3)sc2c1	1.72% (inactive)
CN(C)S(=O)(=O)c1cccc(NC(=S)N/N=C/C(=O)c2ccccc2)c1	-3.5% (inactive)
CC(OC(=O)c1ccccc1NCCO)C(=O)Nc1ccnn1C(C)C (centres undefined)	92% (active)
COCCCNS(=O)(=O)c1cccc(S(=O)(=O)c2cccc(S(=O)(=O)NCCCOC)c2)c1	0.27% (inactive)
O=C(CN(Cc1ccc(Br)cc1)S(=O)(=O)c1ccccc1)NCc1ccncc1	3.05% (inactive)

SMILES	inhibition
COc1ccc(CC(NC(C)=O)C(=O)N2CCN(C(=O)Nc3cccc(Cl)c3)CC2)cc1OC (centres undefined)	1.24% (inactive)
CC(C)CCNC(=O)CC1C(=O)N(Cc2ccccc2)C(C)c2nc3ccccc3n21 (centres undefined)	-2.2% (inactive)
Cc1ccc(S(=O)(=O)N2CCC(C(=O)OCC(=O)N3CC(=O)Nc4ccccc43)CC2)cc1	-1.07% (inactive)
CN(C)S(=O)(=O)c1ccc(NC(=O)N2CCOCC2)cc1	3.98% (inactive)
COc1ccc(CCN2C(=O)CC(N3CCC(C(N)=O)CC3)C2=O)cc1OC (centres undefined)	-1.48% (inactive)
CC(C)(C)C(=O)Nc1cccc(-c2ccc[nH]2)n1	29.7% (active)
Cc1ccsc1C1C(C#N)=C(N)OC2=C1C(=O)CC(C)(C)C2 (centres undefined)	5.8% (inactive)
CCOC(=O)C1CCCN(C(=O)c2ccc(CS(=O)(=O)c3ccc(Br)cc3)o2)C1 (centres undefined)	1.86% (inactive)
Cc1sc2ccccc2c1CNC[C@H]1O[C@@H](n2ccc(=O)[nH]c2=O)[C@H](O)[C@@H]1O	1.01% (inactive)
c1cc(-c2ccc3[nH]ccc3c2)n2ccnc2c1	81.5% (active)
CC(CN1CCOCC1)c1ccccc1 (centres undefined)	-0.87% (inactive)
CCc1cccc2c(C=C(C#N)C#N)cn(CC(=O)N3CCCCC3)c12	-1.66% (inactive)
CCCCC(CC(C)O)c1n[nH]c(=S)n1-c1ccccc1 (centres undefined)	2% (inactive)
CCS(=O)(=O)Nc1ccc(C2=NN(S(=O)(=O)c3ccc(F)cc3)C(c3ccco3)C2)cc1 (centres undefined)	-0.61% (inactive)
CC(C)(C)c1ccc(C(=O)NCC(=O)OCN2C(=O)c3ccccc3C2=O)cc1	-0.24% (inactive)
O=C(NCc1ccccc1)c1ccc(CNc2c(N3CCCC3)c(=O)c2=O)cc1	4.44% (inactive)
COc1ccc2oc(C(=O)NCc3ccco3)c(C)c2c1	25.3% (inactive)
COc1cc(OC)c(S(=O)(=O)Nc2ccccc2C(=O)O)cc1S(=O)(=O)Nc1ccccc1C(=O)O	30.9% (active)
CC(C)N(C(=O)CSc1nc(COc2ccccc2)nc2ccccc12)C(C)C	-0.47% (inactive)
CC(C)N(C(=O)Cn1cc(S(=O)(=O)CC(=O)N2CCOCC2)c2ccccc21)C(C)C	-1.92% (inactive)
CCN(C(=O)C1CCCN(c2nc(-c3ccc(OC)cc3)no2)C1)c1ccc(OC)cc1 (centres undefined)	-2.44% (inactive)
Cc1ccc(C(=O)NC(=S)Nc2ccc3[nH]c(=O)[nH]c3c2)cc1C	2.47% (inactive)
CN(CCOc1ccccc1)C(=O)c1cc(-c2ccco2)nc2ccccc12	29.6% (active)
CCCc1cc(=S)n2c([nH]c3ccccc32)c1C#N	14.3% (inactive)

SMILES	inhibition
N#Cc1c(N2CCCCC2)nc(N)c2c(N)nc(SCC(=O)O)cc12	29.2% (active)
CCCCC(NS(=O)(=O)c1ccc(C)cc1)C(=O)Oc1ccc2c3c(c(=O)oc2c1)CCC3 (centres undefined)	61.7% (active)
CCc1nc2ccc(C(=O)N3CCN(c4cccc(Cl)c4)CC3)cc2nc1CC	-5.44% (inactive)
CCOc1ccccc1C1C(C(=O)OC)=CN(C)C=C1C(=O)OC	180% (active)
COCc1cc(=O)n2[nH]c(C)c(-c3ccccc3)c2n1	102% (active)
O=C(CCN1C(=O)C2C3CCC(C3)C2C1=O)Nc1ccc(Cl)cc1Cl (centres undefined)	3.23% (inactive)
COc1ccc(C(=O)OCc2cc(=O)n3ccsc3n2)cc1F	-2.01% (inactive)
CCN(CC)CCCNC(=S)N(CCO)Cc1cc2cc3c(cc2[nH]c1=O)OCO3	13.2% (inactive)
COc1ccc(C)cc1S(=O)(=O)NCCc1ccccc1	-6.6% (inactive)
O=C(OCC(=O)N1CCCC1=O)c1cc(S(=O)(=O)N2CCOCC2)ccc1Cl	-0.38% (inactive)
CCOc1ccc(CCNC(=O)COC(=O)C2CCN(c3ccc(C(F)(F)F)cn3)CC2)cc1OCC	2.79% (inactive)
CN(C)C(=O)N1CCNCC1	2.64% (inactive)
CCN(CC)c1ccc(NC(=O)C2CCC(CNc3c(N4CCCC4)c(=O)c3=O)CC2)c(C)c1 (centres undefined)	-0.83% (inactive)
COc1ccc2c(c1)CC[C@@H]1[C@@H]2CC[C@]2(C)C(=O)CC[C@@H]12	0.88% (inactive)
CC1CCCCC1NC(=O)c1cn(C)c2ccc(S(=O)(=O)N3CCOCC3)cc2c1=O (centres undefined)	-7.99% (inactive)
O=C(O/N=C(/c1ccccc1)c1ccncc1)c1ccccc1[N+](=O)[O-]	2.83% (inactive)
COCCNc1cc(-c2ccccc2)nc2cc(-c3cccc(F)c3)nn12	50.2% (active)
CC1(C)O[C@@H]2[C@H](O1)[C@@H](CO)O[C@H]2n1c(N2CCCCC2)nc2c(N)ncnc21	0.56% (inactive)
CCOC(=O)C1CCN(Cc2c(C(=O)N3CCOCC3)nc3c(C)cccn23)CC1	8.49% (inactive)
COC(=O)c1c(C(=O)OC)c(-c2cccc(C)c2)n2c1CS(=O)C2 (centres undefined)	-0.62% (inactive)
Cc1ncoc1C(=O)N1CCCC(C(=O)c2ccc3c4c(cccc24)CC3)C1 (centres undefined)	17.8% (inactive)
CCN(CC)CCC(c1ccc2c(c1)OCO2)c1c(OC)cc(OC)c2c(-c3ccccc3)cc(=O)oc12 (centres undefined)	4.6% (inactive)
CC(=O)c1c(OCC(=O)N(C)C2CCCCC2)ccc2c(C)cc(=O)oc12	9.58% (inactive)
CC(C)C1CCN(C(=O)C2CCC(=O)N(C3CCCCCC3)C2)CC1 (centres undefined)	-1.51% (inactive)

SMILES	inhibition
CC1CCCCC1NC(=O)CO/N=C/c1ccc(OC(F)F)cc1 (centres undefined)	-0.83% (inactive)
c1ccc2c(NC3C4CC5CC(C4)CC3C5)nc(N3CCOCC3)nc2c1 (centres undefined)	37.7% (active)
O=[N+]([O-])c1cccc(Nc2c3ccccc3nc3ccccc23)c1	122% (active)
Cc1c(Cc2ccccc2)c(=O)oc2cc(OCC(N)=O)ccc12	65.5% (active)
CN(Cc1ccccc1)C(=O)CCNC(=O)Cn1cnc2ccccc2c1=O	5.26% (inactive)
C[C@]1(C(=O)NCCc2c[nH]c3ccccc23)C=C[C@@H](Cc2ccccc2)N1C(=O)c1ccccc1	-0.23% (inactive)
CCC(C)N(C(=O)COC(=O)C1C(C(=O)OC)=C(C)NC(C)=C1C(=O)OC)C1CCS(=O)(=O)C1 (centres undefined)	74.9% (active)
CCOC(=O)c1ccn(-c2nc(-c3ccco3)cc(C(F)(F)F)n2)n1	10.6% (inactive)
COc1cc(N2C(=O)CC3(CCCC3)CC2=O)cc(OC)c1OC	0.26% (inactive)
O=S(=O)(c1ccccc1)N1CN(Cc2ccc(F)cc2)c2nc3ccccc3nc21	1.18% (inactive)
O=C(Cc1ccccc1[N+](=O)[O-])N1CCN(Cc2ccc3c(c2)OCO3)CC1	0.16% (inactive)
O=C(CCS(=O)(=O)c1ccccc1Cl)Nc1ccc(S(=O)(=O)Nc2ncccn2)cc1	-1.51% (inactive)
O=c1[nH]nc(SCCS(=O)(=O)c2ccc(F)cc2)n1-c1ccccc1C(F)(F)F	1.24% (inactive)
COc1ccccc1C(=O)Nc1cccc(C(=O)N2CCOCC2)c1	3.07% (inactive)
CN(Cc1ccccc1)C(=O)C1CCCN(c2ncnc3c2nc2n3CCCCC2)C1 (centres undefined)	0.44% (inactive)
CCN(C(=O)COC(=O)c1ccc(COc2ccc3c(C)cc(=O)oc3c2)cc1)C1CCS(=O)(=O)C1 (centres undefined)	44.6% (active)
Cc1nn(C)c(Oc2ccccc2)c1CCNS(=O)(=O)c1ccc(F)cc1	28.7% (active)
CCCOc1ccc(-c2c(C(=O)N/N=C/c3ccco3)nnn2-c2nonc2N)cc1	4.8% (inactive)
COC(=O)c1ccc(NC(=O)CSc2nncn2-c2cccnc2)cc1	0.47% (inactive)
COc1ccc(C(=O)OCC(=O)Nc2ccc3[nH]c(=O)[nH]c3c2)c(OC)c1OC	5.97% (inactive)
Cc1nc(SCC(=O)N2CCc3ccccc3C2)c2c(C)c(C)sc2n1	0.74% (inactive)
CC12CN3CCN(CC(C3)/C1=N\NC(=O)c1ccccc1N)C2	1.1% (inactive)

— PubChem BioAssay AID588726 (The Scripps Research Institute Molecular Screening Center, 2011)
